A number with no mark means an inactive call. Inconclusive results are not listed. For some assays here: Entries with a potency or affinity are not part of this list. Activity calls are given as the source filed them. Unless noted, no rule for the calls is given here.

One may read the AC50 as the midpoint of the concentration-response curve, whichever way the signal moves.

For experiment [1] the following is noted: Ebola virus entry assay, green fluorescence channel.
The conditions of experiment [2]: Ebola virus entry assay, blue channel fluorescence.
For experiment [3] the following is noted: Ebola virus entry assay, ratio channel.
The conditions of experiment [4]: Ebola virus entry assay, green channel fluorescence.
For experiment [5] the following is noted: Ebola virus entry assay, reporter ratio channel; Channel type: primary.
Experiment [6] can be described thus: qHTS assay for measurement of the activity of small molecule inhibitors on Zika virus induced Caspase-3 activity in human iPSC derived neural progenitor cells (hNPCs) (AID 1224857; active = well fitted curve in the direction sought with a large enough effect; an effect the other way counts as inactive or inconclusive; also: % of control where 0% means no effect; nearly all actives have a fitted effect of over 65% in size). The note with it: hNPCs ZIKV-induced caspase-3/7, Caspase-Glo luminescence, 6 h; series mostly up to 45.7 µM. The method, boiled down: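 hNPCs seeded 350 cells/well, cultured 16–20 h; compounds added 1 h before ZIKV (2 FFU/cell), 37 C 6 h. Caspase-Glo 3/7 luminescence after 30 min RT; % inhibition from induction scaled to uninfected (0%) and infected (100%) wells.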
For orientation: Quantitative high-throughput screening tests each substance at several concentrations.

A short description of experiment [7]: qHTS assay for measurement of the activity of small molecule inhibitors on Zika virus induced Caspase-3 activity in human astrocytoma cells (AID 1224859; active = well fitted curve in the direction sought with a large enough effect; an effect the other way counts as inactive or inconclusive;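 also: plate controls were ZIKV-infected untreated cells for no effect and uninfected cells for full effect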). The note with it: SNB-19 ZIKV-induced caspase-3/7, luminescence, 6 h; series mostly up to 45.7 µM. The method in brief:
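Luminescence read-out (Caspase-Glo 3/7, 30 min RT) of caspase activity in SNB-19 cells infected 6 h with ZIKV, 2 FFU/cell, after 1 h compound pretreatment; % inhibition from induction normalised to uninfected (0%) and infected (100%) wells.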

A short description of experiment [8]: qHTS assay to identify small molecule inhibitors of chordoma cells - UCH-1 (AID 1259355; active = well fitted curve in the direction sought with a large enough effect; an effect the other way counts as inactive or inconclusive; also: % is scaled to controls: 0 for no effect and ±100 for the full control effect; nearly all actives have a fitted effect of over 55% in size). The note with it: UCH-1 chordoma viability, CellTiter-Glo, 48 h, combination; series mostly up to 46.1 µM. The method in brief: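 A 48hr growth-inhibition format: each drug tested at 15 concentrations together with added auranofin, camptothecin, doxorubicin, rubitecan and topotecan, with cell viability quantified as CellTiter-Glo luminescence.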

Experiment [9] is described as follows: qHTS assay to identify small molecule inhibitors of chordoma cells - UCH-2 (AID 1259356; active = well fitted curve in the direction sought with a large enough effect; an effect the other way counts as inactive or inconclusive; also: % is scaled to controls: 0 for no effect and ±100 for the full control effect). Conditions: UCH-2 chordoma viability, CellTiter-Glo ATP luminescence, 48 h; series mostly up to 46.1 µM.
For experiment [10] the following is noted: Ebola virus entry assay, blue channel (ratio component).
For efficacy in this document: 0% is about no effect.

For `CC1N=C(N)OC1c1ccccc1` (stereo unspecified), the efficacy in experiment [1] was 23.7%. Besides, the AC50 in [2] and in experiment [5] was 31.6 µM (active) each time. The result in experiment [3], in experiment [4] and in experiment [7] was inactive. In [6], the Potency result was “inactive”.

With `COc1ccc2c3c1O[C@H]1[C@@H](O)C=C[C@H]4[C@@H](C2)N(C)CC[C@@]341`, the efficacy in experiment [1] was 44%. Also, the AC50 is 28.2 µM (active) in experiment [2] and 31.6 µM (active) in [5]. The result in experiment [3], in experiment [4] and in [7] was inactive. Moreover, the Potency result in experiment [6] was “inactive”.

`C[C@H]1[C@H]2CC[C@H]3[C@@H]4CC=C5C[C@@H](N(C)C)CC[C@]5(C)[C@H]4CC[C@]23CN1C`: in [1], the efficacy is 108%. Also, the AC50 in experiment [2], in experiment [3] and in experiment [5] was 10 µM (active) in each case.

On to `COc1cc(CC(C)N)cc2c1OCO2` (stereo unspecified), for which the efficacy in [1] was 23.1%. In addition, the half-maximal activity concentration (AC50) in experiment [2] and in [5] was 35.5 µM (active) each time. Besides, the result in experiment [3], in experiment [4] and in [7] was inactive. In [6], the Potency entry is “inactive”.

With `CCCN(CCC)CCc1c[nH]c2ccccc12`, the efficacy in experiment [1] was 39.8%. Besides, the AC50 is 35.5 µM (active) in experiment [2], 31.6 µM (active) in [3] and 31.6 µM (active) in experiment [5]. In addition, the call in experiment [4] and in experiment [7] was inactive. For the same compound, the Potency result in experiment [6] is “inactive”.

With `C[C@H]1CNCCc2ccc(Cl)cc21`, the efficacy in experiment [1] was 45.2%. Further, the results for the AC50 in [2] and in [5] were 20 µM (active) and 39.8 µM (active), respectively. For the same compound, the result in [3], in experiment [4] and in experiment [7] was inactive. The Potency entry in experiment [6] was “inactive”.

Regarding `CC(C)(C)OC(=O)c1ncn2c1[C@@H]1CCCN1C(=O)c1c(Br)cccc1-2`, the efficacy in [1] is 19.6%. Besides, the compound was called inactive in experiment [2], in experiment [3], in [4], in [5] and in [7]. Also, the Potency result in experiment [6], in [8] and in experiment [9] was “inactive” throughout.

Take `O=C(NC(=O)c1c(F)cccc1F)Nc1cc(Cl)c(OC(F)(F)C(F)C(F)(F)F)cc1Cl` (stereo unspecified): in [1], the efficacy was 43.9%. Moreover, the AC50 was 17.8 µM (active) in [2], 20 µM (active) in experiment [3] and 20 µM (active) in experiment [5]. Moreover, the call in experiment [4] and in experiment [7] was inactive. The Potency result in experiment [6], in experiment [8] and in experiment [9] was “inactive” throughout.

With `c1ccc(-c2ccc(C(c3ccccc3)n3ccnc3)cc2)cc1` (stereo unspecified), the efficacy in [1] is 98.3%. Besides, the figures for the AC50 in [2], in [3] and in experiment [5] were 12.6 µM (active), 14.1 µM (active) and 14.1 µM (active), respectively.

As for `CC[C@]1(O)CC[C@H]2[C@@H]3CCC4=CCCC[C@@H]4[C@H]3CC[C@@]21C`, in [1], the efficacy is 22.6%. Further, the AC50 in experiment [2] is 17.8 µM (active); in experiment [3] it was 15.8 µM (active); in [5], 15.8 µM (active). Moreover, the compound was classed as inactive in experiment [4] and in experiment [7]. Besides, the Potency result in experiment [6], in experiment [8] and in experiment [9] was “inactive” each time.

With `CCCCC[C@H](O)C=C[C@H]1[C@H](O)CC(=O)[C@H]1CC=CCCCC(=O)O`, the efficacy in experiment [1] is 75.7%. The AC50 in experiment [2] is 8.91 µM (active); in experiment [3], 7.08 µM (active); in [5] it was 7.08 µM (active).

Consider `Cc1ccc(C(=O)Oc2ccc(C(O)CNC(C)(C)C)cc2OC(=O)c2ccc(C)cc2)cc1` (stereo unspecified), for which, in [1], the efficacy is 67.4%. The AC50 in experiment [2] is 3.98 µM (active); in experiment [3], 3.55 µM (active); in experiment [5], 3.55 µM (active).

In the case of `O=C1NCN(c2ccccc2)C12CCN(CCCOc1ccc(F)cc1)CC2`, in [1], the efficacy is -43.3%. For the same compound, the AC50 in experiment [2], in experiment [3] and in experiment [5] was 3.16 µM (active) each time. For the same compound, the call in experiment [4] and in experiment [7] was inactive. For the same compound, the Potency result in [6], in [8] and in [9] was “inactive” in each case.

In the case of `CN(C)CCc1c[nH]c2cccc(O)c12`, in experiment [1], the efficacy was -23.9%. Besides, the AC50 is 35.5 µM (active) in experiment [2] and 39.8 µM (active) in experiment [5]. Besides, the result in [3], in experiment [4] and in experiment [7] was inactive. The Potency entry in [6] was “inactive”.

As for `C[N+](C)(C)CCOC(=O)C(O)(c1ccccc1)c1ccccc1`, the efficacy in [1] is -27.9%. Also, the compound was classed as inactive in [2], in [3], in [4], in experiment [5], in experiment [10] and in [7]. The Potency result in experiment [8] and in experiment [9] was “inactive” each time.

With `CCCCCCCCCCOCC(O)CN` (stereo unspecified), the efficacy in experiment [1] is -191%. Also, the AC50 in experiment [2] was 4.47 µM (active); in [3], 1.78 µM (active); in experiment [5] it was 1.78 µM (active).

As to `CCCC(C)C1(CC)C(=O)N=C(S)NC1=O` (stereo unspecified), in [1], the efficacy is 15.1%. The outcome in [2], in [3], in [4], in [5] and in [7] was inactive. Further, the Potency result in experiment [6], in experiment [8] and in [9] was “inactive” in each case.

(Values after PubChem BioAssay (NCATS).)
